Screens (PubChem)
Shiga inhibitor – inhibitors of Shiga toxin in Vero cells; Vero cells, Shiga toxin protein synthesis inhibition reporter; inhibition, % at 38.7 µM; 9.2% of 290,000 active; in the data active means inhibition mostly above about 28%, no sharp cut-off; inactive means mostly below about 43%; further: 0% is about no effect
NS1 inh – blocks influenza NS1 protein function. Potency, µM (top dose mostly 46.1 µM), inactives show at the highest dose activity, positive = more growth. 0.4% of 270,000 active; further: potency means the concentration at half of the fitted maximal effect; actives are rising curves; nearly all actives have a fitted effect of over 50% in size
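In this qHTS, NS1 from influenza A is expressed in budding yeast, where it slows growth. Cells are switched from glucose to 2% galactose medium (pH 6.0, -URA), treated with compound, and growth recovery is read at OD600.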
Pf growth 48h – inhibits P. falciparum growth in the first generation, 48 h; P. falciparum luciferase growth in erythrocytes, 48 h; Potency, µM (titrated, usually from 28.7 µM), inactives show at the highest dose activity change, negative = inhibition, actives largely listed as inhibitors; 5.9% of 310,000 active; AID 504832; active means well fitted inhibition curve with a large enough effect; inconclusive means small, poorly fitted or top-dose-only effect, or another doubt; inactive means no such curve, though single readings can be large or run the other way; further: potency means the concentration at half of the fitted maximal effect; on the % scale 0 is the no-effect control and ±100 the full control effect
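First compound was added to culture medium, then infected red cells at 0.1% parasitemia and 2% hematocrit (final). After incubation at 37 C under 5% CO2, luciferase detection reagent was dispensed and light output recorded.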
Cycloheximide cs – counter-screen for Shiga toxin inhibitors: cycloheximide protein synthesis inhibition; cell reporter, cycloheximide protein synthesis inhibition counterscreen; max response, %; 12% of 300,000 active; in the data active means max response mostly above about 13%, no sharp cut-off; inactive means mostly below about 14%; further: read at 38.3 µM for the half of the compounds with a filed dose; 0% is about no effect
SARS PLP yeast – SARS-CoV PLP inhibition in yeast. S. cerevisiae expressing SARS-CoV PLpro, growth rescue. Potency, µM (top dose mostly 32.9 µM), without a hit: at the highest dose activity, positive = growth rescue, usual class: activators. 0.19% of 330,000 active; further: potency means the concentration at half of the fitted maximal effect; 0% is about no effect; nearly all actives have a fitted effect of over 55% in size
Pf growth 96h – P. falciparum growth inhibition at 96 hour, primary screen for plastid delayed-death inhibitors; Potency, µM (highest dose often 28.7 µM), for inactives: at the top dose activity change, negative = inhibition, actives largely listed as inhibitors; 6.9% of 320,000 active; P. falciparum luciferase reporter growth, 96 h; AID 504834; active means well fitted inhibition curve with a large enough effect; inconclusive means small, poorly fitted or top-dose-only effect, or another doubt; inactive means no such curve, though single readings can be large or run the other way; further: potency means the concentration at half of the fitted maximal effect; on the % scale 0 is the no-effect control and ±100 the full control effect
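Infected RBCs, 2% Hct / 0.05% parasitemia final; luciferase-reporter P. falciparum; cpd 96 h, 37 C, 5% CO2; luciferase detection reagent; luminescence.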
* hit, by the source's call; ? = inconclusive; nt = no result shown; + = active, no number; [ ] = remark or other dose. Only some compounds are listed: those with a hit (about 21% of all), similar ones and a draw of the others. Unless noted, the call rests on the fitted dose curve.

SMILES	Shiga inhibitor	NS1 inh	Pf growth 48h	Cycloheximide cs	SARS PLP yeast	Pf growth 96h
CCOc1ccc(OCCC(=O)NNC(=O)c2ccncc2)cc1	nt	nt	-6%	nt	-3%	-22%
CCCCCn1ccc(=N)cc1	-1	4%	4.1µM*	5	2%	1.5µM*
Nc1nc(N)nc(CCCc2nc(N)nc(N)n2)n1	nt	6%	nt	nt	nt	nt
Clc1ccc(-c2nc(-c3cnccn3)no2)cc1	59*	-2%	213%	30*	2%	289%
CC(C)OC(=O)CSc1nnc(-c2cnccn2)n1C	11	6%	4%	4	-6%	10µM*
Cc1ccc(S(=O)(=O)Nc2ccc(-n3cnnn3)cc2)cc1	-3	15%	6%	-1	0%	12µM*
CCn1ccc(=N)cc1	16	?	?	3	-2%	12µM*
Cc1ccc(OCCNS(=O)(=O)c2cccs2)cc1	56	-4%	-28%	44*	6%	15%[5.75 µM]
CN(C)c1ccc(/C=N/NC(=O)c2ccn(C)n2)cc1	34*	-37%	190%	33*	-2%	116%
Cc1ccccc1N=C(NOCc1ccccc1)c1nonc1N	14	-39%	?	-2	-34%	?
COc1ccccc1OCC(=O)Nc1cc(NC(=O)COc2ccccc2OC)cc(C(=O)O)c1	-7	3%	0%	-1	3%	?
COc1ccc(CNCC(O)COc2ccc(C(C)(C)c3ccccc3)cc2)cc1 (stereo not given)	-7	0%	9.3µM*	-7	-1%	?
Cc1nc2ccccn2c(=O)c1CCN1CCC(C(=O)c2ccc(F)cc2)CC1	-9	-2%	?	-1	-3%	11µM*
CN(C)c1ncnc2sc(-c3ccccc3)cc12	40	-43%	134%	16*	-5%	39%
COc1ccccc1CNC(=O)c1ccc2c(=O)n3c(nc2c1)CCCCC3	-9	1%	-15%	9	-2%	59%
COc1ccc(NC(=O)c2ccccc2NC(=O)C2CC=CCC2C(=O)O)cc1 (stereo not given)	88*	17%	15%	41*	nt	12%
COc1ccc(C(=O)NCCCOC(=O)c2ccc(OC)cc2)cc1	-9	-4%	-14%	-3	?	?
CCCC1O[C@@H]2C[C@H]3[C@@H]4CCC5=CC(=O)C=C[C@]5(C)[C@H]4[C@@H](O)C[C@]3(C)[C@]2(C(=O)CO)O1 (stereo not given in full)	-10	-10%	4.1µM*	-2	3%	2.3µM*
COC(=O)c1ccc(NC(=S)Nc2ccccn2)cc1	73*	11%	185%	42*	?	-88%
Cc1ccc(OCCSc2nc3ccccc3n2CC(=O)O)c(C(C)C)c1	-3	10%	nt	-4	1%	-21%
Cc1ccc(CNC(=O)[C@H]2C[C@@H]2[C@H](NP(=O)(c2ccccc2)c2ccccc2)c2ccccc2)o1	3	-6%	?	-1	11%	?
COc1ccc(/C=N/NC(=S)Nc2cccc(C(=O)O)c2)cc1OC	26	13%	61%	16*	1%	?
CCOc1ccc(NC(=S)N=Nc2c(O)[nH]c3ccccc23)cc1	14	nt	?	13*	-3%	1.7µM*
COc1ccc(-c2ccoc2)cc1C1C2C=CCC(C)C2C(=O)N1Cc1ccccc1 (stereo not given)	-2	nt	nt	6	nt	nt
Cc1nn(CCC(=O)NNC(=S)NCC(C)C)c(C)c1Br	-9	5%	?	-4	-8%	nt
SMILES	Shiga inhibitor	NS1 inh	Pf growth 48h	Cycloheximide cs	SARS PLP yeast	Pf growth 96h
C=C1C(=O)[C@@]23[C@H](O)C[C@@H]4C(C)(C)CC[C@H](O)[C@@]4(C)[C@@H]2CC[C@@H]1[C@H]3O	-15	-18%	15µM*	-7	-5%	?
O=c1ccc2cc3ccoc3cc2o1	-4	-8%	49%	1	1%	37%
O=C(c1ccc(N2CCCCC2)c([N+](=O)[O-])c1)N1CCN(c2ccccn2)CC1	18	nt	-10%	5	3%	?
C[C@@H](C(=O)Nc1cccc(S(=O)(=O)N2CCOCC2)c1)N1C(=O)C2CC=CCC2C1=O (stereo not given in full)	-2	8%	13%	-3	0%	?
COc1ccc(CCn2c(-c3ccco3)nc3nc4ccccc4nc32)cc1	43*	?	?	13	-7%	6%
O=C(Nc1nccs1)c1ccc(CSc2ccccc2)o1	107*	-18%	53%	58*	23%	?
